# A selection: hits, their analogues and other compounds. The true share with any hit is near 6%.
# D1 PAM – Potentiators of Human D1 Dopamine Receptor: qHTS. AID 504651, 2011. D(1A) dopamine receptor (Homo sapiens), P21728. 360,000 tested, 0.036% active. potentiation, % at 10 µM. HEK293 TREx D1 cells, calcium flux, dopamine EC20 potentiation; in the data active = potentiation above about 30%; note: 0% is about no effect
# Target sequence (P21728 whole entry, looked up): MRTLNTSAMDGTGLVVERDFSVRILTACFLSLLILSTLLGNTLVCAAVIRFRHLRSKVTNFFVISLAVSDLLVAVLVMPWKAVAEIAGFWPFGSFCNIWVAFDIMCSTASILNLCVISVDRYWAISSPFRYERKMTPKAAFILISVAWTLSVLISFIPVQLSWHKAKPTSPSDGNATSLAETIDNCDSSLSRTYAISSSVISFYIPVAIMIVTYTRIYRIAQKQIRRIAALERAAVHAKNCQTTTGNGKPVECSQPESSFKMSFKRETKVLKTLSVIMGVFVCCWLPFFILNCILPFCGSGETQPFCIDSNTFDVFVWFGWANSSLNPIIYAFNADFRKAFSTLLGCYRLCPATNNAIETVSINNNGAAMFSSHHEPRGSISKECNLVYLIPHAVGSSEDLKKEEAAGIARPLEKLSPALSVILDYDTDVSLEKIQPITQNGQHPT
# D3 antag – qHTS of D3 Dopamine Receptor Antagonist: qHTS; D(3) dopamine receptor (Homo sapiens), P35462; D3R cells, DiscoveRx beta-arrestin luminescence, antagonist mode; hits give low values; max response, negative = inhibition, %; 360,000 tested, 2.5% active; in the data active = max response below about -50%; note: % is set by controls: 0 for no effect and ±100 for the full control effect
#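 Cells plated overnight at 1500 cells/well, then exposed to library compounds with dopamine controls for 90 minutes at 37 degrees C. DiscoveRx reagent added for 30–60 minutes at room temperature; luminescence read, quantitative HTS format.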
# D1 antag – Antagonist of Human D 1 Dopamine Receptor: qHTS. HEK293 TREx D1 cells, calcium flux, dopamine EC80; hits give low values. activity change, negative = inhibition, % at 10 µM. 360,000 tested, 3.2% active. AID 504652, 2011; in the data active = activity change below about -30%; note: % is set by controls: 0 for no effect and ±100 for the full control effect
#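 Using tetracycline-induced force-coupled D1 Hek293 cells and a calcium dye, signals were followed for 180 s after compound, then for 180 s after EC80 dopamine, to detect inhibitors.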
# D1 agonist – Allosteric Agonists of the Human D1 Dopamine Receptor: qHTS; HEK293 T-REx D1 cells, calcium flux, agonist mode; 360,000 tested, 1% active; D(1A) dopamine receptor (Homo sapiens), P21728; activation, % at 2 µM; AID 504660, 2011; in the data active = activation above about 30%; note: 0% is about no effect
#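 Inducible HEK293 T-REx D1 cells, force-coupled to calcium signalling, were plated at 4000 cells/well with tetracycline and held overnight at 30 C. After no-wash calcium dye loading, compound-evoked calcium rise over 180 s flagged agonists.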
# D3 ag – qHTS of D3 Dopamine Receptor Agonist: qHTS. D(3) dopamine receptor (Homo sapiens), P35462. D3R DiscoveRx beta-arrestin cells, luminescence, 90 min. max activation, %. 410,000 tested, 0.58% active. AID 652048, 2013; in the data active = max activation above about 30%; note: 0% is about no effect
#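 Agonist-mode cell screen: cells plated at 1500/well and incubated overnight at 37 °C, then exposed to library compounds for 90 min at 37 °C. Detection reagent was added for 30–60 min at room temperature, and luminescence was read.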
# The depositor's hits bear a star; ? = inconclusive; nt = no result shown; ! = not confirmed by another sample.
SMILES,D1 PAM,D3 antag,D1 antag,D1 agonist,D3 ag
COc1ccc(C2=C/C(=C\c3ccccc3OC(C)=O)C(=O)O2)cc1,2,-14,-10,54*,-9
Cc1cccc2cc(C#N)c(NCc3ccccc3)nc12,-1,20,-3,4,3
Cc1ccc2oc3c(c(=O)c2c1)C(c1cccc(Br)c1)N(Cc1ccco1)C3=O (stereo unspecified),-1,-56*,-3,-1,4
COC(=O)/C=C(\C)N=Nc1c(O)[nH]c2ccccc12,-4,-13,26,144*,-5
CCCCN1C(=O)/C(=C/C=C2/CC(C)(C)CN2C)SC1=S,-4,-10,12,128*,-8
CC(C)CCNC(=O)CCCn1c(=O)c2cccn2c2ccccc21,-4,nt,-37*,7,4
CCC1Nc2ncnc(N3CCc4ccccc4C3)c2N(Cc2ccc(Br)cc2)C1=O (stereo unspecified),nt,-84*,nt,nt,-23
Cc1cc(CCC(=O)O)c(C)cc1CCC(=O)O,5,-52*,15,4,-11
O=C(NCc1cccnc1)c1ccc(COc2ccccc2Br)cc1,-6,-16,8,12,25
CC(C)(C)c1ccc(C(=O)NCC(=O)N/N=C/c2ccccc2OCC(=O)O)cc1,-3,11,-15,1,-2
O=C(O)/C=C/C(=O)N1CCN(c2ccccc2F)CC1,-10,-70*,5,8,-8
Cc1ccc(Cl)cc1-c1cc(C(=O)NCc2cccc(Cl)c2)[nH]n1,nt,?,nt,nt,-15
Cc1cccc(N2CCN(C(=O)C3CCN(S(=O)(=O)c4cccs4)CC3)CC2)c1C,-2,nt,-34*,-3,-10
Cc1n[nH]c(C)c1S(=O)(=O)N1CCCC(C(=O)N2CCN(c3ccc(Cl)cc3)CC2)C1 (stereo unspecified),-7,350,-48*,19,2
CCOC(=O)N1CCC(=C2c3ccc(Cl)cc3CCc3cccnc32)CC1,-1,126,28,5,52*!
COc1ccc(N2C(=O)CS(=O)(=O)C23C(=O)N(Cc2ccc(F)cc2)c2ccc(C)cc23)cc1 (stereo unspecified),3,nt,-8,8,-13
COCCNC(=O)c1c(NC(=O)c2nc(SC)ncc2Cl)sc2c1CCCC2,-1,10,-13,1,-3
CC(=O)Nc1ccc(NC(=O)CSc2nnc(NC(=O)Cc3ccc(F)cc3)s2)cc1,-20,-10,-53*,1,4
CNC(=S)N/N=C/c1ccc(C(C)C)cc1,nt,-59*,nt,nt,2
CCOc1ccc(Cl)cc1S(=O)(=O)n1nnc2ccccc21,-3,-2,-39*,3,-4
Cc1ccc(NC(=O)CN2CCN(C(=O)c3ccco3)CC2)cc1S(=O)(=O)N(C)C,nt,23,nt,nt,51*
CCCCN(CC)C(=O)C1CCC(CNS(=O)(=O)c2cccc3nsnc23)CC1 (stereo unspecified),-4,4,-31*!,7,5
CN(C)CCCN(C(=O)CCSc1ccccc1)c1nc2cc3c(cc2s1)OCO3,-4,-50*,-19,28,-35
Cc1c(Cl)cccc1NC(=O)c1cnc2sc(N3CCOCC3)nn2c1=O,-4,nt,-22,0,-12
C[C@@H](O)[C@H]1C(=O)N2C(C(=O)[O-])=C(SC3Cn4cnc[n+]4C3)[C@H](C)[C@H]12 (stereo partly specified),nt,nt,nt,nt,-14
SMILES,D1 PAM,D3 antag,D1 antag,D1 agonist,D3 ag
CC(C)CC(=O)Nc1nnc(SCC(=O)Nc2nccs2)s1,-1,-13,-35*,7,-6
Cc1cc(C)cc(CSc2ccc(S(=O)(=O)N3CCCC3)cn2)c1,-5,-1,-4,9,-3
O=C(CCn1c(=O)oc2ccccc21)NCCCN1CCOCC1,0,11,-5,0,2
Cc1cc(C)c(C#N)c(SCC2COc3ccccc3O2)n1 (stereo unspecified),1,16,-5,38*,-3
CCc1ccc2c(CN3CCN(S(=O)(=O)c4ccccc4F)CC3)cc(=O)oc2c1,nt,4,nt,nt,-9
Cn1c(=O)c2c(-c3ccccc3)n(-c3ccccc3S)cc2n(C)c1=O,nt,1,nt,nt,-1
CN(C(=O)CC1C(=O)NCCN1Cc1ccc(F)c(F)c1)C1CCOCC1 (stereo unspecified),-3,-5,-42*,3,16
CCCCNC(=O)/C=C1\Sc2ccccc2NC1=O,-2,-1,-11,-2,2
O=C(COC(=O)c1cc(S(=O)(=O)N2CCOCC2)ccc1F)Nc1ccccc1C(F)(F)F,nt,8,nt,nt,2
COc1cccc(NC(=O)CSc2nc(=O)n(Cc3ccncc3)c3c2CCC3)c1,0,nt,nt,-3,3
Cc1ccc(S(=O)(=O)NN=Cc2ccccc2Cl)cc1,nt,?,nt,nt,-3
COc1ccc(NC(=O)c2cc3nc(-c4ccc(Cl)c(Cl)c4)cc(C(F)(F)F)n3n2)c(OC)c1,0,nt,-66*,-2,3
C[C@H]1CN([C@@H](C)CO)S(=O)(=O)c2ccc(-c3cncnc3)cc2O[C@H]1CN(C)C(=O)NC1CCCC1,nt,3,nt,nt,2
CCN(CC)CCN1C(=O)C(O)=C(C(=O)c2cc3cccc(OC)c3o2)C1c1cccs1 (stereo unspecified),0,-13,-5,3,2
O=C(CCCOc1ccc(Cl)cc1Cl)N1CCc2ccccc2C1,-5,-4,0,33*,-14
CCOc1ccc(CONS(=O)(=O)c2ccc(NC(C)=O)cc2)cc1Cl,-9,-11,-25,69*,-6
OC(COc1cccc2ccccc12)CN1CCOCC1 (stereo unspecified),nt,-18,nt,nt,-10
O=C(c1nnsc1S(=O)(=O)c1ccc(Cl)cc1)N1CCOCC1,2,?,10,-3,-8
Cc1ccc(CSC2=Nc3ccccc3C3=NC(CC(=O)NCc4ccc5c(c4)OCO5)C(=O)N23)cc1 (stereo unspecified),1,nt,-61*,6,-9
COC(=O)c1sccc1NC(=O)Nc1ccc(C)cc1,-4,-2,-13,1,55*
COc1ccc(OC)c(NC(=O)CSc2nnc(C3CCCCC3)n2-c2ccccc2)c1,-5,-8,-13,0,-13
CC1C(=O)CC(c2ccccc2)N(C)C1c1ccccc1 (stereo unspecified),nt,-79*,-15,2,-23
Cc1ccccc1C(=O)NC1CCN(Cc2nnnn2C2CCCC2)CC1,-6,?,-12,-1,0

# Screening results: PubChem BioAssay, National Center for Advancing Translational Sciences (NCATS)
